Laboratory results reported in PubChem BioAssay (Tox21).
Where “and” joins values, the source holds several entries; their conditions need not be identical. Identical values can stand only once. Inconclusive results are not listed. A call without a number means that no potency is given here. A number with no mark means an inactive call. Calls of active or inactive are those of the source. Calls come from the whole dose curve.
Potency is the fitted concentration of half-maximal effect.

Assay: qHTS assay for small molecule agonists of the p53 signaling pathway - cell viability (AID 651633); note: nearly all actives have a fitted effect of over 30% in size;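 for activity change, negative = cytotoxicity: p53RE-bla HCT reporter cells with a stable beta-lactamase p53 reporter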
Conditions: p53RE-bla HCT-116 viability, ATP luminescence, 16 h; series mostly up to 83.3 µM; activity change, negative = cytotoxicity: at the top concentration
Excerpt: National Center for Advancing Translational Sciences [NCATS]
NIH Chemical Genomics Center [NCGC]
U.S. Environmental Protection Agency [EPA]
National Institutes of Environmental Health Sciences [NIEHS]
National Toxicology Program [NTP]
U.S. Food and Drug Administration [FDA]
p53, a tumor suppressor protein, is activated following cellular insult, including DNA damage and other cellular stresses. The activation of p53 regulates cell fate by inducing DNA repair, cell cycle arrest, apoptosis, or cellular senescence. The activation of p53, therefore, is a good indicator of DNA damage and other cellular stresses. […] The activation of the reporter gene under culture conditions can be detected by fluorescence intensity. This cell line was used to screen the Tox21 compound library in a 1536-well plate format and to identify agonists that activate the p53 signaling pathway.
Tox21 Assay Protocol Summary:
The p53RE-bla cells were dispensed at 4,000 cells/5 ul/well in 1536-well black wall/clear bottom plates using a Multidrop dispenser. After the assay plates were incubated at a 37 C/5% CO2 incubator for 5 hours, 23 nL of compounds dissolved in DMSO, positive controls or DMSO only was transferred to the assay plate by a pin tool. The plates were incubated at 37 C for 16 hours. After 1 uL of LiveBLAzerTM B/G FRET substrate was added using a Flying Reagent Dispenser, the plates were incubated at room temperature for 2 hours, and fluorescence intensity was measured by an Envision plate reader.
For cell viability readout that measures cytotoxicity, 4 ul/well of CellTiter-Glo reagent was added into the assay plates using a Flying Reagent Dispenser. After 30 min incubation at room temperature, the luminescence intensity in the plates was measured using a ViewLux plate reader.
For C1CN(SSN2CCOCC2)CCO1, the Potency was “inactive”.
For Cc1ccc(C(C)(C)C)cc1, the Potency was “inactive”.
With CCCCCCCCCCCCO the Potency was “inactive”.
In the case of CC/C=C\C/C=C\C/C=C\CCCCCCCC(=O)O, the Potency is reported as “inactive”.
For O=C(O)COCCN1CCN(C(c2ccccc2)c2ccc(Cl)cc2)CC1 (stereo not given), the Potency was “inactive”.
In the case of CCCCCCOCCOCCO, the Potency is reported as “inactive”.
For CCC/C=C/C=O, the Potency was “inactive”.
With C=C1C[C@H]2[C@@H]3C=C(C)C4=CC(=O)CC[C@]4(C)[C@H]3CC[C@]2(C)[C@@]1(OC(C)=O)C(C)=O the Potency was “inactive”.
With NCCN the Potency was “inactive”.
In the case of CCCCCC1C(=O)CCC1CC(=O)OC (stereo not given), the Potency is reported as “inactive”.
In the case of Nc1ccc2c(c1)C(=O)c1ccccc1C2=O, the Potency is reported as “inactive”.
In the case of CCCCCCCCCCC(CO)CCCCCCCC (stereo not given), the Potency is reported as “inactive”.
With C/C=C/C(=O)N(CC)c1ccccc1C the Potency was “inactive”.
For CC(=O)O[C@]1(C(C)=O)CC[C@H]2[C@@H]3C=C(C)C4=CC(=O)CC[C@]4(C)[C@H]3CC[C@@]21C, the “activity change, negative = cytotoxicity” value was -23.2%.
With CC(C)(C)c1cccc(C(C)(C)C)c1O the Potency was “inactive”.
With C=C[C@@]1(C)CC(=O)[C@]2(O)[C@@]3(C)[C@@H](O)CCC(C)(C)[C@@H]3[C@H](O)[C@H](OC(C)=O)[C@@]2(C)O1 the Potency was “inactive”.
In the case of Cc1ccc(N)c([N+](=O)[O-])c1, the Potency is reported as “inactive”.
For C=C[Si](OCCOC)(OCCOC)OCCOC, the Potency was “inactive”.
In the case of C=CCCCCCCCCCC, the Potency is reported as “inactive”.
In the case of C[C@]12CC[C@@H]3c4ccc(O)cc4CC[C@H]3[C@@H]1CC[C@@H]2O, the Potency is reported as “inactive”.
In the case of Nc1ccc(O)c(N)c1, the Potency is reported as “inactive”.
With [Na+] the Potency was “inactive”.
In the case of O=C1OC2(c3ccccc31)c1cc(I)c(O)c(I)c1Oc1c2cc(I)c(O)c1I, the Potency is reported as “inactive”.
For CCO[Si](CCCNC(N)=O)(OCC)OCC, the Potency was “inactive”.
In the case of CC(C)[N+](C)(CCOC(=O)C1c2ccccc2Oc2ccccc21)C(C)C, the Potency is reported as “inactive”.
In the case of COC(=O)C(C)Oc1ccc(Oc2ncc(C(F)(F)F)cc2Cl)cc1 (stereo not given), the Potency is reported as “inactive”.
In the case of O=C(CCCN1CCC(O)(c2ccc(Cl)cc2)CC1)c1ccc(F)cc1, the Potency is reported as “inactive”.
In the case of Nc1cc([N+](=O)[O-])ccc1C(=O)O, the Potency is reported as “inactive”.
With Clc1ccc(Sc2cc(Cl)c(Cl)cc2Cl)cc1 the Potency was “inactive”.
With CC(=O)Oc1ccc(C(c2ccc(OC(C)=O)cc2)c2ccccn2)cc1 the Potency was 668 nM (active) and 483 nM (active).
With ClC/C=C/CCl the Potency was “inactive”.
With Cc1ccc(S(=O)(=O)O)cc1C the Potency was “inactive”.
For COc1ccc(-c2coc3cc(O)cc(O)c3c2=O)cc1, the Potency was “inactive”.
With C[C@]12CC[C@@H]3c4ccc(O)cc4CC[C@H]3[C@@H]1CC[C@H]2O the Potency was “inactive”.
In the case of c1ccc2c(c1)[nH]c1ccccc12, the Potency is reported as “inactive”.
For CC(=O)OC(C)C, the Potency was “inactive”.
For CCC(=O)O[C@H]1[C@H](O[C@@H]2[C@@H](C)[C@H](O[C@H]3C[C@@](C)(OC)[C@@H](O)[C@H](C)O3)[C@@H](C)C(=O)O[C@H](CC)[C@@](C)(O)[C@H](O)[C@@H](C)C(=O)[C@H](C)C[C@@]2(C)O)O[C@H](C)C[C@@H]1N(C)C, the Potency was 13.3 µM (active).
In the case of C=CN1CCCC1=O, the Potency is reported as “inactive”.
With Nc1ccc(N)c(Cl)c1 the “activity change, negative = cytotoxicity” value was 20.3%.
With CCCN1C=CN(C)C1 the Potency was “inactive”.
